Results reported in PubChem BioAssay (NCI).
The panel holds about 79,000 compounds, 15% with a hit somewhere; the sample as a whole holds those more often. Active and inactive are the calls of the source. No stated cut-off is given here; in the data, active means growth inhibition above about 70%; inactive means the rest. Where a SMILES comes first, the peptide text is derived from it. [ ]: non-standard residue; d: D form. The star is where a group is joined. ξ: configuration not given here. NMeF = CN[C@@H](Cc1ccccc1)C(=O)O; dThr(3ξ) = CC(O)[C@@H](N)C(=O)O; dNMeL = CN[C@H](CC(C)C)C(=O)O; NMeV = CN[C@H](C(=O)O)C(C)C; ξNMeN = CNC(CC(N)=O)C(=O)O; NMeA = CN[C@@H](C)C(=O)O; ξNMeV = CNC(C(=O)O)C(C)C; Boc = CC(C)(C)OC(=O)*; OBn = c1ccc(CO*)cc1; ξLac = CC(O)C(=O)O

Assay: NCI Yeast Anticancer Drug Screen. Data for the rad50 strain (AID 155);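 further: 0% = growth of vehicle-only cultures of the same strain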
Conditions: S. cerevisiae rad50 strain growth inhibition; at 50.0 µM; hits give high values
In short: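 Growth of the mutant yeast was measured after compound exposure and referenced to vehicle-treated cultures.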

| Compound | growth inhibition |
| --- | --- |
| CC(=O)OC(C)[C@@H](NC(=O)[C@@H](CC(C)C)N(C)C(=O)[C@@H]1CCCN1C(=O)C(C)O)C(=O)OCc1ccccc1 (stereo not given in full) (H-[ξLac]P[dNMeL][dThr(3ξ)](Ac)-OBn) | 8.75% (inactive) |
| Cc1cccc(OC(=O)Oc2cccc(C)c2)c1 | -5.75% (inactive) |
| Cc1ccc(S(=O)(=O)NNC(=O)c2cccnc2)cc1 | -11.4% (inactive) |
| C/C(=N\N=C\N(C)S(=O)(=O)c1ccc(C)cc1)c1ccccc1 | -10.7% (inactive) |
| CC(O)C(C)C(N)C(=O)O (stereo not given) | 3.7% (inactive) |
| CCOC(=O)C1CCCc2sc(N)c(C#N)c21 (stereo not given) | 1.15% (inactive) |
| CC12CCC(CC1)C2(C)C | 5.6% (inactive) |
| CN(C)C(=S)SCC(=O)c1ccccc1 | -23.1% (inactive) |
| CSc1cc(Cl)c(C)cc1S(=O)(=O)NC(=O)NNc1cccc(C(F)(F)F)n1 | 15.2% (inactive) |
| O=C(OC1CCCC1OC(=O)c1ccccc1)c1ccccc1 (stereo not given) | -11.5% (inactive) |
| CNC(=O)c1cccc([N+](=O)[O-])c1 | 32.1% (inactive) |
| S=C1CNC(=S)CN1 | -4.15% (inactive) |
| [O-]/[N+](=C\c1cccc(O)c1)c1ccccc1 | -1.75% (inactive) |
| CCCc1cc(=O)oc2c3c(c4c(c12)OC(C)(C)C=C4)O[C@H](C)[C@@H](C)C3O (stereo not given in full) | -6.25% (inactive) |
| O=[N+]([O-])c1ccc(N/N=C2/CC(c3ccccc3)C(c3ccccc3)=C2Cl)c([N+](=O)[O-])c1 (stereo not given) | 26.2% (inactive) |
| COc1nc(NC2OC(COC(C)=O)C(OC(C)=O)C(OC(C)=O)C2OC(C)=O)c(-c2csc(N)n2)c(=O)n1C (stereo not given) | -6.6% (inactive) |
| O=c1[nH]cnc2nn(C3OC(CO)C(O)C3O)nc12 (stereo not given) | 10.7% (inactive) |
| Cn1c(=O)c2c(ncn2CCSCC2=NS(=O)(=O)c3cc(S(N)(=O)=O)c(C(F)(F)F)cc3N2)n(C)c1=O | 2.8% (inactive) |
| CC(C)CNC(=O)c1ccccc1 | 0.45% (inactive) |
| CCOc1c(N=Nc2ccc([N+](=O)[O-])cc2)c(C)nn1C(N)=S | -8% (inactive) |

| Compound | growth inhibition |
| --- | --- |
| Clc1ccc(-c2nnc(-c3ccc4ccccc4c3)o2)cc1Cl | 3.25% (inactive) |
| O=C(O)C1C2CCC3C(C(=O)O)C3C21 (stereo not given) | -2.7% (inactive) |
| c1ccc(C2CCN3c4ccc5ccccc5c4NCC23)cc1 (stereo not given) | 36% (inactive) |
| CCOC(=O)/C=C(/C)N(CC)CC | 23.9% (inactive) |
| CCCCCCCCCCCCOC1C(COCCN2CCCCC2)OC2OC(C)(C)OC21 (stereo not given) | 92.6% (active) |
| CC1NC(=O)CC(c2ccccc2)N(N=O)C1c1ccccc1 (stereo not given) | -53.5% (inactive) |
| CCCCCC(=O)NC1CCCCC1 | 5.55% (inactive) |
| O=C(Cl)c1cccc2c([N+](=O)[O-])cccc12 | -4.45% (inactive) |
| Nc1cccc(CCc2nc(N)nc(N)c2-c2ccc(Cl)cc2)c1 | 0.6% (inactive) |
| CCCCCC(=O)OCC(Br)CBr (stereo not given) | -7.6% (inactive) |
| O=c1[nH]ncc2ccc([N+](=O)[O-])cc12 | 6.45% (inactive) |
| CCC1(CC)C(=O)C(CC)(CC)C1=O | 44.5% (inactive) |
| O=C(Nc1nnc(C(F)(F)F)s1)c1c(F)cccc1F | 7.75% (inactive) |
| NC12CCC(CC1)C2 | -14.3% (inactive) |
| N#Cc1c(N)[nH]c(=S)c(C#N)c1-c1ccccc1 | 45.9% (inactive) |
| CC(=O)c1cccc(NC(=O)OCC2CC3C=CC2C3)c1 (stereo not given) | 25.4% (inactive) |
| C=CCNC(=S)Nc1ccccc1 | -1.8% (inactive) |
| Clc1ccc(-c2cc(-c3cc(-c4ccc(Cl)cc4Cl)n[nH]3)[nH]n2)c(Cl)c1 | 14.2% (inactive) |
| COC(=O)[C@H](C)N(C)C(=O)C(CC(N)=O)N(C)C(=O)[C@H](Cc1ccccc1)N(C)C(=O)[C@@H]1CCCN1C(=O)[C@H](C(C)C)N(C)C(=O)C(C(C)C)N(C)C(=O)[C@@H](NC(=O)OC(C)(C)C)C(C)C (stereo not given in full) (Boc-V[ξNMeV][NMeV]P[NMeF][ξNMeN][NMeA]-OMe) | -20.1% (inactive) |
| Cc1cc(C2(O)CCCc3ccccc32)[n+]([O-])cc1C (stereo not given) | -17.3% (inactive) |

Assay: NCI Yeast Anticancer Drug Screen. Data for the mec2-1 strain (AID 157)
Conditions: S. cerevisiae mec2-1 strain, at 50.0 µM, hits give high values
In short: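 Compounds were applied to mec2-1 yeast cells. Their growth was then compared with that of vehicle-treated cultures to give growth inhibition.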

| Compound | growth inhibition |
| --- | --- |
| CC(=O)OC(C)[C@@H](NC(=O)[C@@H](CC(C)C)N(C)C(=O)[C@@H]1CCCN1C(=O)C(C)O)C(=O)OCc1ccccc1 (stereo not given in full) (H-[ξLac]P[dNMeL][dThr(3ξ)](Ac)-OBn) | 24.4% (inactive) |
| Cc1cccc(OC(=O)Oc2cccc(C)c2)c1 | -9.25% (inactive) |
| Cc1ccc(S(=O)(=O)NNC(=O)c2cccnc2)cc1 | 18.7% (inactive) |
| C/C(=N\N=C\N(C)S(=O)(=O)c1ccc(C)cc1)c1ccccc1 | -2.8% (inactive) |
| CC(O)C(C)C(N)C(=O)O (stereo not given) | 2% (inactive) |
| CCOC(=O)C1CCCc2sc(N)c(C#N)c21 (stereo not given) | -13.8% (inactive) |
| CC12CCC(CC1)C2(C)C | 0.3% (inactive) |
| CN(C)C(=S)SCC(=O)c1ccccc1 | -27.6% (inactive) |
| CSc1cc(Cl)c(C)cc1S(=O)(=O)NC(=O)NNc1cccc(C(F)(F)F)n1 | 5.25% (inactive) |
| O=C(OC1CCCC1OC(=O)c1ccccc1)c1ccccc1 (stereo not given) | 9.6% (inactive) |
| CNC(=O)c1cccc([N+](=O)[O-])c1 | 19.8% (inactive) |
| S=C1CNC(=S)CN1 | -21.9% (inactive) |
| [O-]/[N+](=C\c1cccc(O)c1)c1ccccc1 | 16.4% (inactive) |
| CCCc1cc(=O)oc2c3c(c4c(c12)OC(C)(C)C=C4)O[C@H](C)[C@@H](C)C3O (stereo not given in full) | 9.3% (inactive) |
| O=[N+]([O-])c1ccc(N/N=C2/CC(c3ccccc3)C(c3ccccc3)=C2Cl)c([N+](=O)[O-])c1 (stereo not given) | 15.6% (inactive) |
| COc1nc(NC2OC(COC(C)=O)C(OC(C)=O)C(OC(C)=O)C2OC(C)=O)c(-c2csc(N)n2)c(=O)n1C (stereo not given) | -26.2% (inactive) |
| O=c1[nH]cnc2nn(C3OC(CO)C(O)C3O)nc12 (stereo not given) | 11.5% (inactive) |
| Cn1c(=O)c2c(ncn2CCSCC2=NS(=O)(=O)c3cc(S(N)(=O)=O)c(C(F)(F)F)cc3N2)n(C)c1=O | 1.75% (inactive) |
| CC(C)CNC(=O)c1ccccc1 | 5.1% (inactive) |
| CCOc1c(N=Nc2ccc([N+](=O)[O-])cc2)c(C)nn1C(N)=S | 8.05% (inactive) |

| Compound | growth inhibition |
| --- | --- |
| Clc1ccc(-c2nnc(-c3ccc4ccccc4c3)o2)cc1Cl | -28.9% (inactive) |
| O=C(O)C1C2CCC3C(C(=O)O)C3C21 (stereo not given) | 18.6% (inactive) |
| c1ccc(C2CCN3c4ccc5ccccc5c4NCC23)cc1 (stereo not given) | 68% (inactive) |
| CCOC(=O)/C=C(/C)N(CC)CC | -4% (inactive) |
| CCCCCCCCCCCCOC1C(COCCN2CCCCC2)OC2OC(C)(C)OC21 (stereo not given) | 93.4% (active) |
| CC1NC(=O)CC(c2ccccc2)N(N=O)C1c1ccccc1 (stereo not given) | -3.3% (inactive) |
| CCCCCC(=O)NC1CCCCC1 | 13.6% (inactive) |
| O=C(Cl)c1cccc2c([N+](=O)[O-])cccc12 | 2.95% (inactive) |
| Nc1cccc(CCc2nc(N)nc(N)c2-c2ccc(Cl)cc2)c1 | 21.6% (inactive) |
| CCCCCC(=O)OCC(Br)CBr (stereo not given) | -10.6% (inactive) |
| O=c1[nH]ncc2ccc([N+](=O)[O-])cc12 | 7.9% (inactive) |
| CCC1(CC)C(=O)C(CC)(CC)C1=O | 28.1% (inactive) |
| O=C(Nc1nnc(C(F)(F)F)s1)c1c(F)cccc1F | 16.7% (inactive) |
| NC12CCC(CC1)C2 | 13.3% (inactive) |
| N#Cc1c(N)[nH]c(=S)c(C#N)c1-c1ccccc1 | 35.5% (inactive) |
| CC(=O)c1cccc(NC(=O)OCC2CC3C=CC2C3)c1 (stereo not given) | 27.1% (inactive) |
| C=CCNC(=S)Nc1ccccc1 | -9.95% (inactive) |
| Clc1ccc(-c2cc(-c3cc(-c4ccc(Cl)cc4Cl)n[nH]3)[nH]n2)c(Cl)c1 | 1.75% (inactive) |
| COC(=O)[C@H](C)N(C)C(=O)C(CC(N)=O)N(C)C(=O)[C@H](Cc1ccccc1)N(C)C(=O)[C@@H]1CCCN1C(=O)[C@H](C(C)C)N(C)C(=O)C(C(C)C)N(C)C(=O)[C@@H](NC(=O)OC(C)(C)C)C(C)C (stereo not given in full) (Boc-V[ξNMeV][NMeV]P[NMeF][ξNMeN][NMeA]-OMe) | -16.6% (inactive) |
| Cc1cc(C2(O)CCCc3ccccc32)[n+]([O-])cc1C (stereo not given) | -2.9% (inactive) |
